# Results filed as inconclusive are left out. A call without a number means that no potency is given here. Activity calls are given as the source filed them. The call rests on the fitted dose curve; in most records, active means well fitted inhibition curve with a large enough effect; inconclusive means small, poorly fitted or top-dose-only effect; inactive means flat fitted curve, though single readings scatter.
# Assays:
# Test in all cases: qHTS profiling for inhibitors of Plasmodium falciparum proliferation (AID 504749); further: nearly all actives have a fitted effect of over 60% in size
# Conditions in all cases: P. falciparum in erythrocytes, SYBR Green DNA, 72 h; series mostly up to 28.7 µM
# [1] = system: CP238
# Outline: (§1)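 SYBR Green fluorescence of parasite DNA, read after lysis and overnight dark incubation, measured growth over 72 h in erythrocyte culture at 0.3% parasitemia and 2.5% hematocrit. Data normalised to DMSO and 0.29 uM artemisinin, with plate-drift correction.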
# [2] = system: CP247
# Outline: as §1
# [3] = system: CP250
# Outline: as §1
# [4] = system: CP252
# Outline: as §1
# [5] = system: CP256
# Outline: as §1
# [6] = system: CP260
# Outline: as §1
# [7] = system: CP262
# Outline: as §1
# [8] = system: CP265
# Outline: as §1
# [9] = system: CP266
# Outline: as §1
# [10] = system: CP268
# Outline: as §1
# [11] = system: CP269
# Outline: as §1
# [12] = system: CP286
# Outline: as §1
# [13] = system: CP291
# Outline: as §1
# [14] = system: CP297
# Outline: as §1
# [15] = system: CP305
# Outline: as §1
# [16] = system: CP315
# Outline: as §1
# [17] = system: CP325
# Outline: as §1
# [18] = system: CP329
# Outline: as §1
# [19] = system: CP335
# Outline: as §1
# [20] = system: DFO2036
# Outline: as §1
# Potency means the concentration at half of the fitted maximal effect.
SMILES,Potency [1],Potency [2],Potency [3],Potency [4],Potency [5],Potency [6],Potency [7],Potency [8],Potency [9],Potency [10],Potency [11],Potency [12],Potency [13],Potency [14],Potency [15],Potency [16],Potency [17],Potency [18],Potency [19],Potency [20]
O=c1[nH]c(=O)n([C@H]2C[C@H](O)[C@@H](CO)O2)cc1Br,inactive,inactive,inactive,inactive,inactive,inactive,inactive,inactive,inactive,inactive,inactive,inactive,inactive,inactive,inactive,inactive,inactive,inactive,inactive,inactive
O=C(O)CN(CCOCCOCCN(CC(=O)O)CC(=O)O)CC(=O)O,inactive,inactive,inactive,inactive,inactive,inactive,inactive,inactive,inactive,inactive,inactive,inactive,inactive,inactive,inactive,inactive,inactive,inactive,inactive,inactive
NC/C=C/C(=O)O,inactive,inactive,inactive,inactive,inactive,inactive,inactive,inactive,inactive,inactive,inactive,inactive,inactive,inactive,inactive,inactive,inactive,inactive,inactive,inactive
Nc1ncn([C@@H]2O[C@H](CO)[C@@H](O)[C@H]2O)c(=O)n1,inactive,inactive,inactive,inactive,inactive,inactive,inactive,inactive,inactive,inactive,inactive,inactive,inactive,inactive,inactive,inactive,inactive,inactive,inactive,inactive
CC(C)(Oc1ccc(CCNC(=O)c2ccc(Cl)cc2)cc1)C(=O)O,inactive,inactive,inactive,inactive,inactive,inactive,inactive,inactive,inactive,inactive,inactive,inactive,inactive,inactive,inactive,inactive,inactive,inactive,inactive,inactive
CC(=O)[C@@]1(O)CC[C@H]2[C@@H]3CCC4=CC(=O)CC[C@]4(C)[C@H]3CC[C@@]21C,inactive,inactive,inactive,inactive,inactive,inactive,inactive,inactive,inactive,inactive,inactive,inactive,inactive,inactive,inactive,inactive,inactive,inactive,inactive,inactive
NC(=O)c1ncn([C@@H]2O[C@H](CO)[C@@H](O)[C@H]2O)c1O,inactive,inactive,inactive,inactive,inactive,inactive,inactive,inactive,inactive,inactive,inactive,inactive,inactive,inactive,inactive,inactive,inactive,inactive,inactive,inactive
COCC(=O)O[C@]1(CCN(C)CCCc2nc3ccccc3[nH]2)CCc2cc(F)ccc2[C@@H]1C(C)C,4.47 µM (active),3.55 µM (active),4.47 µM (active),4.47 µM (active),4.47 µM (active),1.58 µM (active),6.75 µM (active),4.47 µM (active),6.75 µM (active),5.36 µM (active),2.69 µM (active),1.58 µM (active),4.78 µM (active),0.849 µM (active),6.01 µM (active),6.75 µM (active),6.75 µM (active),4.78 µM (active),1.9 µM (active),1.26 µM (active)
O=C1CC2(CCCC2)CC(=O)N1CCCCN1CCN(c2ncccn2)CC1,inactive,inactive,inactive,inactive,inactive,inactive,inactive,inactive,inactive,inactive,inactive,inactive,inactive,inactive,inactive,inactive,inactive,inactive,inactive,inactive
CCCCCN(CCCCC)C(=O)C(CCC(=O)O)NC(=O)c1ccc(Cl)c(Cl)c1 (stereo not drawn),inactive,inactive,inactive,inactive,inactive,inactive,inactive,inactive,inactive,inactive,inactive,inactive,inactive,inactive,inactive,inactive,inactive,inactive,inactive,inactive
COC(=O)C1=C(C)NC(C)=C(C(=O)OC(C)(C)CN(C)CCC(c2ccccc2)c2ccccc2)C1c1cccc([N+](=O)[O-])c1 (stereo not drawn),3.98 µM (active),3.16 µM (active),3.55 µM (active),3.55 µM (active),2.82 µM (active),2.24 µM (active),4.26 µM (active),3.55 µM (active),6.75 µM (active),7.57 µM (active),4.26 µM (active),2.51 µM (active),3.79 µM (active),3.79 µM (active),5.36 µM (active),4.26 µM (active),6.01 µM (active),3.79 µM (active),1.51 µM (active),3.55 µM (active)
CN(C)C(=O)Oc1cccc([N+](C)(C)C)c1,inactive,inactive,inactive,inactive,inactive,inactive,inactive,inactive,inactive,inactive,inactive,inactive,inactive,inactive,inactive,inactive,inactive,inactive,inactive,inactive
Brc1c(NC2=NCCN2)ccc2nccnc12,inactive,inactive,inactive,inactive,inactive,–,inactive,–,inactive,inactive,inactive,inactive,inactive,inactive,inactive,inactive,inactive,inactive,–,inactive
NCCCNCCSP(=O)(O)O,inactive,inactive,inactive,inactive,inactive,inactive,inactive,inactive,inactive,inactive,inactive,inactive,inactive,inactive,inactive,inactive,inactive,inactive,inactive,inactive
CCCOc1ccccc1-c1nc2n[nH]nc2c(=O)[nH]1,inactive,inactive,inactive,inactive,inactive,inactive,inactive,inactive,inactive,inactive,inactive,inactive,inactive,inactive,inactive,inactive,inactive,inactive,–,inactive
O=C1NCN(c2ccccc2)C12CCN(CCCC(c1ccc(F)cc1)c1ccc(F)cc1)CC2,8.91 µM (active),7.08 µM (active),10 µM (active),7.08 µM (active),5.01 µM (active),10 µM (active),inactive,5.62 µM (active),–,8.49 µM (active),–,7.08 µM (active),–,–,7.57 µM (active),–,–,4.78 µM (active),4.78 µM (active),7.08 µM (active)
CN(C)CCCN1c2ccccc2Sc2ccc(C(F)(F)F)cc21,inactive,inactive,inactive,inactive,inactive,–,inactive,inactive,inactive,inactive,inactive,–,inactive,inactive,inactive,inactive,inactive,inactive,–,–
COc1ccc(CN(CCN(C)C)c2ccccn2)cc1,inactive,inactive,inactive,inactive,inactive,inactive,inactive,–,–,inactive,inactive,inactive,inactive,–,inactive,inactive,inactive,inactive,–,inactive
CC(C)COCC(CN(Cc1ccccc1)c1ccccc1)N1CCCC1 (stereo not drawn),inactive,inactive,inactive,inactive,inactive,–,inactive,inactive,inactive,–,–,–,–,–,–,–,inactive,inactive,–,–
NC1=NCC2c3ccccc3Cc3ccccc3N12 (stereo not drawn),inactive,inactive,inactive,inactive,inactive,inactive,inactive,inactive,inactive,inactive,inactive,inactive,inactive,inactive,inactive,inactive,inactive,–,–,inactive
NC(=Nc1ccccc1)Nc1ccccc1,inactive,inactive,inactive,inactive,inactive,inactive,inactive,inactive,inactive,inactive,inactive,inactive,inactive,–,inactive,inactive,inactive,inactive,inactive,inactive
c1cnc(N2CCN(Cc3ccc4c(c3)OCO4)CC2)nc1,inactive,inactive,inactive,inactive,inactive,inactive,inactive,inactive,inactive,inactive,inactive,inactive,inactive,–,inactive,inactive,inactive,inactive,inactive,inactive
CCn1cc(C(=O)O)c(=O)c2cc3c(cc21)OCO3,inactive,inactive,inactive,inactive,inactive,–,inactive,inactive,inactive,inactive,inactive,inactive,inactive,inactive,inactive,inactive,inactive,inactive,inactive,inactive
CCOC(=O)c1cnc2c(cnn2CC)c1NN=C(C)C,inactive,inactive,inactive,inactive,inactive,–,inactive,inactive,inactive,–,inactive,–,inactive,–,inactive,inactive,inactive,inactive,inactive,inactive
CC(=O)Oc1cc(C(C)C)c(OCCN(C)C)cc1C,inactive,inactive,inactive,inactive,inactive,inactive,inactive,inactive,inactive,inactive,inactive,inactive,inactive,inactive,inactive,inactive,inactive,inactive,–,inactive
Nc1nc(N)c2nc(-c3ccccc3)c(N)nc2n1,inactive,inactive,inactive,inactive,inactive,inactive,inactive,inactive,inactive,inactive,inactive,inactive,inactive,inactive,inactive,inactive,inactive,inactive,–,inactive
CCn1ccnc1CC1COc2ccccc2O1 (stereo not drawn),inactive,inactive,inactive,inactive,inactive,–,inactive,inactive,inactive,inactive,inactive,inactive,inactive,inactive,inactive,inactive,inactive,inactive,inactive,inactive
CCN(CC)CCCN(c1ccccc1)C1Cc2ccccc2C1,11.2 µM (active),8.91 µM (active),7.94 µM (active),10 µM (active),4.47 µM (active),2.82 µM (active),–,3.98 µM (active),8.49 µM (active),7.57 µM (active),10.7 µM (active),5.01 µM (active),7.57 µM (active),13.5 µM (active),6.75 µM (active),–,8.49 µM (active),12 µM (active),4.78 µM (active),5.01 µM (active)
